Compound activity (PubChem BioAssay)
Shown are actives, neighbours in structure and some others; about 2.4% of the full set was active somewhere.
L929 necroptosis: blocks zVAD induced death of L929 cells; L929 zVAD necroptosis rescue, ATP luminescence, 24 h; with zVAD 60 µM; AID 1377; 220,000 tested, 0.38% active; viability rescue, % at 10 µM;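 active means activation, scaled between plate controls, above about 75%, limit read from the data; inactive means activation under that limit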;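 further: 0% = zVAD with DMSO and 100% = DMSO alone without zVAD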
TNF necrop inh: blocks TNF-alpha induced death of Jurkat FADD-/- cells; Jurkat FADD-/- TNF necroptosis rescue, ATP luminescence, 24 h; 0 = TNF only, 100 = no-TNF cells; activation (protection from cell death), % at 10 µM; 220,000 tested, 0.068% active; AID 463075;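 active means activation, meaning protection from cell death, of at least 50% relative to plate controls; inactive means activation below 50%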;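 further: necroptosis triggered by 40 ng/mL TNF-alpha added together with compound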
Mcl1 Noxa PPI: Mcl-1/Noxa interaction inhibition; TR-FRET Mcl-1/Noxa peptide binding, 2 h; Q07820; inhibition, % at 21.7 µM; 220,000 tested, 1.5% active;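 active means compounds that cut the protein-peptide binding signal by more than 50% relative to plate controls in a single-dose test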;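 further: His-tagged Mcl-1 with rhodamine Noxa BH3 peptide and terbium anti-His antibody; 0% = Mcl-1 plus Noxa peptide wells and 100% = peptide-only wells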
Target sequence (Q07820 whole entry, looked up): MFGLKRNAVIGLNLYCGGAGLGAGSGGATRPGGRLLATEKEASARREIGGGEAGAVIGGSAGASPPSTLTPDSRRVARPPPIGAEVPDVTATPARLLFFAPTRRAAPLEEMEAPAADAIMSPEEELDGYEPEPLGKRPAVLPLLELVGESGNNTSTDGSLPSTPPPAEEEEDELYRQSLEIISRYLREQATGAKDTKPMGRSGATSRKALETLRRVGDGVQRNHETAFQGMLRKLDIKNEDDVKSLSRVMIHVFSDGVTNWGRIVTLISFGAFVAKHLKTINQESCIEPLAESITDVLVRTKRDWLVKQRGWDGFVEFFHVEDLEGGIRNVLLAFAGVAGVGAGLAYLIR
MCL1-BIM inh: disrupts human MCL1 binding to BIM-BH3 peptide | Q07820 | GST-MCL1 / FITC-Bim-BH3 fluorescence polarization | inhibition, % at 10.9 µM | 320,000 tested, 0.68% active | AID 2057;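 active means inhibition above the mean inhibition of all tested compounds plus 3 SD, set per campaign, cut at about 40% in these data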;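 further: 0% = DMSO wells and 100% = unlabeled Bim-BH3 peptide control; higher means more loss of mP so more displacement of Bim peptide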
Mcl1-Bid inh: Mcl-1/Bid interaction inhibition; Q07820; TR-FRET Mcl-1/Bid-Dy647 peptide binding, 1536-well; inhibition, % at 21.7 µM; 220,000 tested, 0.97% active; AID 1021;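 active means compounds that cut the binding signal by more than half at the single screening dose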;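 further: His-tagged Mcl-1 with europium anti-His antibody binding Bid BH3 peptide; 0% = Mcl-1 plus peptide wells and 100% = peptide-only wells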
Mcl-1 Bim block: inhibitors of Bim-Mcl-1 interaction, human. inhibition, % at 10 µM. Q07820. 190,000 tested, 0.1% active. Bead-based flow cytometry, Bim peptide-Mcl-1 binding; in the data active means inhibition above about 40%;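 further: 0% = no compound tracer wells and 100% = peptide blocker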
Bcl-xL conf: Bcl-xL (human) inhibition, MCL1 counter-screen confirmation | AID 2166 | 1,700 tested, 54% active | GST-Bcl-xL / FITC-Bim BH3 peptide FP binding | inhibition, % at 10.9 µM | shares compounds with MCL1-BIM inh;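 active means inhibition above a cutoff equal to the mean inhibition of all tested compounds plus 3 SD, cut at about 30% in these data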;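 further: 0% = DMSO wells and 100% = unlabeled Bim BH3 control peptide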
MCL1 inh confirm: confirmation of human MCL1 and BIM-BH3 interaction inhibitors | inhibition, % at 10.9 µM | shares compounds with MCL1-BIM inh | GST-MCL1 / FITC-Bim-BH3 fluorescence polarization | AID 2168 | 1,700 tested, 61% active;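 active means inhibition above the average of all tested compounds plus 3 SD, cut at about 40% in these data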;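 further: 0% = DMSO wells and 100% = unlabeled Bim-BH3 control peptide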
* = called active by the depositor; · = no result given; + = active, no number.

SMILES	L929 necroptosis	TNF necrop inh	Mcl1 Noxa PPI	MCL1-BIM inh	Mcl1-Bid inh	Mcl-1 Bim block	Bcl-xL conf	MCL1 inh confirm
CCOC(=O)N1CCN(c2nc3ccc(C(=O)c4ccccc4)cc3n3cnnc23)CC1	2	-4	6	3	2	·	·	·
N#Cc1ccc(NCC(=O)Nc2ccc3c(c2)OCCO3)cc1	66	2	-4	-2	-15	-1	·	·
Cc1ccc2[nH]c(=O)c(C3C(C#N)=C(N)Oc4c3ccc3cccnc43)cc2c1 (stereo not given)	0	-7	33	44*	60*	0	37*	58*
COc1cccc(-c2cc(C(F)(F)F)nc(N3CCOCC3)n2)c1	-1	-1	-15	6	-24	0	·	·
CC1(OC(=O)c2ccco2)C(=O)C=C2C=C(C3CC3)OC=C2C1=O (stereo not given)	·	·	·	79*	·	·	40*	59*
O=C1/C(=C/c2ccc([N+](=O)[O-])cc2)C=C(c2ccccc2)N1c1ccccc1	-1	-5	3	-13	-6	-1	·	·
N#CC1(C#N)COC23CCCCC2C1(C#N)C(=N)O3 (stereo not given)	0	-2	12	78*	-32	0	16	15
Cc1nn(-c2ccccc2)c2c1C(c1ccc(O)c(O)c1)N1C(=N2)C(Nc2ccccc2)=Nc2ccccc21 (stereo not given)	0	-8	38	70*	0	3	18	19
CC1(OC(=O)c2cnc3ccccc3n2)C(=O)C=C2C=C(C3CC3)OC=C2C1=O (stereo not given)	·	·	·	130*	·	·	81*	117*
CCN(CC)C(=O)CSc1nnc2nnc3cc(Cl)ccc3n12	1	-4	4	88*	5	·	65*	79*
Cc1ccc(C(=O)NCC(=O)NCC(=O)OCC(=O)c2ccc(Br)cc2)cc1	1	2	-17	54*	-40	3	2	2
NC(=S)Nc1cccc2cc3ccccc3cc12	0	-12	31	53*	-62	6	81*	95*
Cn1ncc([N+](=O)[O-])c1C(=O)Nc1cccc(Cl)c1	·	·	·	7	·	·	·	·
CCOC(=O)C1=C(O)/C(=C/c2ccc(OCC(=O)O)c(OC)c2)SC1=Nc1ccc(OCC)cc1	3	2	24	10	-14	-5	·	·
COc1cc(NC(=S)N2CCN(CCO)CC2)cc(OC)c1	·	·	·	82*	·	·	18	30
O/C=c1\ccc2cccc3nc(C(F)(F)F)nc1c23	·	·	·	94*	·	·	118*	133*
O=C(NCC1COc2ccccc2O1)c1cccc(S(=O)(=O)NCc2ccccc2)c1 (stereo not given)	·	·	·	4	·	·	·	·
O=C(Nc1ccccc1)Nc1ccc2snnc2c1	2	1	15	4	-8	-4	·	·
N#CC12C(N)=NC3(OCCO3)C1(C#N)C1=C(CCC1)NC2c1ccccc1 (stereo not given)	0	-3	5	64*	-32	-1	18	24
CN1C(=O)/C(=C/c2ccc(OCc3ccccc3F)cc2)NC1=S	·	·	·	-3	·	·	·	·
C=CCOc1ccc(C2C(C(=O)c3cccs3)=C(O)C(=O)N2c2nnc(C)s2)cc1 (stereo not given)	0	-2	·	100*	·	·	90*	115*
CCNc1ccc(Br)cc(C(=O)/C=C/c2ccc3c(c2)OCO3)c1=O	0	-13	94*	47*	-29	11	-26	-45
COc1ccc(CNC(=O)Cc2csc(Nc3nc(=S)[nH]c4ccccc34)n2)cc1	1	1	-3	3	34	0	·	·
Cc1ccc2nc3nc(NCC4CCCO4)c(C(=O)NC4CCCC4)cc3c(=O)n2c1 (stereo not given)	-1	2	15	2	2	0	·	·
CCc1nc2ccc(C(=O)N3CCN(c4ccc(Cl)cc4)CC3)cc2nc1CC	·	·	·	2	·	·	·	·
Cc1nc2ccccn2c1C(=O)N/N=C/c1ccc([N+](=O)[O-])o1	4	-8	39	41*	-52	-2	24	54*
S=C(Nc1ccc2nc(-c3ccccn3)c(-c3ccccn3)nc2c1)N1CCOCC1	1	0	14	87*	-53	2	31*	37
